Compounds without any hit were thinned out: in the full panel of roughly 83,000, 20% have a hit.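 Testing used 96-well plates and a 48-hour single-concentration exposure. Example: -40 means 40% of the starting cells died.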 Unmarked numbers belong to inactive results. The source made the active and inactive calls. Rule for the calls: active = growth percent below 10; inactive = the rest.

Assay in all cases: NCI-60 one-dose screen, 48 h (100 = growth as untreated, 0 = no growth, -100 = all killed)
Common to all, as to conditions: 10 µM unless noted

Test [1] deals with RPMI-8226 leukemia.
Test [2] has as its system OVCAR-8 ovarian.
In test [3] the test system is OVCAR-5 ovarian.
In test [4] the test system is OVCAR-4 ovarian.
For test [5], the system named is SK-OV-3 ovarian.
For test [6], the system named is IGROV1 ovarian.
Test [7] deals with OVCAR-3 ovarian.
Test [8] concerns HS 578T breast.
Test [9] has as its system NCI/ADR-RES ovarian.
The test system of test [10] is BT-549 breast.
The subject of test [11] is MDA-MB-435 melanoma.
Test [12] relates to SW-620 colon.
Test [13] relates to HCT-116 colon.
Test [14] deals with HCC-2998 colon.
For test [15], the system named is KM12 colon.
In test [16] the test system is MCF7 breast.
Test [17] deals with T-47D breast.

Turning to `Fc1ccc([C@@H]2CCNC[C@H]2COc2ccc3c(c2)OCO3)cc1`, the growth was 32.9% in test [1]; 95.9% in [2]; 73.5% in [3]; 90% in test [4]; 90.8% in test [5]; 72% in test [6]. In addition, the growth in [7] was 81.3%; in test [8], 82.8%; in test [9], 86.3%; in test [10], 84.2%; in test [11], 46.5%; in test [12] it was 98.4%. In addition, the growth in test [13] is 49.8%; in [14], -66.8% (active); in [15] it was 76.4%.

As to `Clc1ccc2c(Nc3ccc4oc(NCCN5CCCC5)nc4c3)ccnc2c1`, the growth in test [1] was 77%; in test [2] it was 94.3%; in test [3] it was 101%; in test [4] it was 85.2%; in [5], 114%; in [6] it was 93.7%. In addition, the growth was 82.7% in test [7]; 97.1% in test [8]; 101% in [9]; 95.1% in test [10]; 101% in [11]; 78.4% in test [12]. Also, the growth in test [16] is 68.9%; in test [13], 55.7%; in test [14] it was 76%; in [15] it was 81.7%.

As for `O=C1NCC(Nc2ccc(Br)cc2Cl)C(=O)N1` (stereo unspecified), the growth in test [1] is 110%; in test [2] it was 130%; in test [3], 100%; in test [4], 111%; in [5], 105%; in test [6], 108%. Also, the growth was 114% in [7]; 105% in [8]; 107% in [9]; 111% in test [11]; 100% in [12]; 103% in test [16]. The results for the growth in [13], in [14] and in [15] were 102%, 116% and 108%, respectively.

For the compound `Cn1cc(-c2csc(-c3cn(C)c4ncccc34)n2)c2cccnc21`, the growth in [1] is 87.5%; in [2], 93.7%; in test [3] it was 90.2%; in test [4] it was 100%; in [5] it was 123%; in test [6], 111%. Besides, the growth in test [7] was 112%; in test [9], 91.1%; in [17], 101%; in [10], 93.6%; in test [11], 75.8%; in test [12] it was 92.4%. In addition, the growth is 91.6% in [16], 99.2% in test [14] and 96.4% in test [15].

As for `COC(=O)[C@]12CC[C@@H](C)[C@H](C)[C@@H]1C1=CC[C@@H]3[C@@]4(C)C=C(O)C(=O)[C@@]5(C)COC(=C54)C[C@@]3(C)[C@]1(C)CC2`, the growth in test [1] is -56.5% (active); in test [2], -20.5% (active); in test [3] it was -26.9% (active); in test [4], -39.1% (active); in test [5], -20.8% (active); in [6], -23.5% (active). Moreover, the growth was -92% (active) in test [7]; -18.8% (active) in test [8]; -42.8% (active) in test [9]; -66.6% (active) in test [10]; -60.9% (active) in test [11]; -65.6% (active) in test [12]. Moreover, the growth in [16] was -70.5% (active); in test [13], -86.4% (active); in test [14], -83.3% (active); in [15], -74.2% (active).

`CCOC(=O)C1C(=O)OC2CCCCC21` (stereo unspecified): the growth in test [1] was 99.9%; in test [2] it was 99.5%; in test [3], 117%; in test [4] it was 102%; in test [5], 109%; in [6], 103%. The growth in [7] is 126%; in test [8], 105%; in [9], 116%; in test [10], 97.5%; in test [11], 114%; in test [12], 110%. In addition, the growth was 95.4% in test [16], 101% in [13], 106% in [14] and 109% in test [15].

Turning to `COc1ccc2c(c1)nc(N)c1c3cc(OC)c(OC)cc3cn21`, the growth in test [1] is 42.8%; in test [2], 40.9%; in test [3], 62.5%; in [4], 69.8%; in test [5], 43.9%; in test [6], 65.4%. In addition, the growth in test [7] is 37.6%; in test [9], 33.9%; in test [10], 79.8%; in [11], -26.7% (active); in [12], 34.5%; in test [16] it was 17.5%. For the same compound, the results for the growth in test [13] and in test [15] were 27.7% and 26.9%, respectively.

In the case of `COc1ccc(-c2csc(NC(=O)c3cc(O)c(O)c(O)c3)n2)cc1`, the growth in [1] was 41.1%; in [2] it was 57.6%; in test [3], 86.1%; in test [4] it was 58.6%; in [5], 77.5%; in [6] it was 46.4%. For the same compound, the growth is 72.6% in test [7]; 101% in test [8]; 62.2% in test [9]; 66.9% in test [10]; 64.4% in [11]; 56.8% in test [12]. Further, the growth in test [16] is 60.6%; in test [13], 49.5%; in test [15], 84.8%.

In the case of `COc1ccc(-c2c3c(nn2-c2ccc(N)cc2)CCc2cnoc2-3)cc1OC`, the growth in [1] was 60%; in test [2], 65%; in test [3], 94.1%; in test [4], 102%; in [5], 124%; in [6], 97.6%. The growth in test [7] is 83.1%; in test [9] it was 77.6%; in [10], 81.4%; in [11] it was 94.8%; in test [12], 97.6%; in test [16], 94.1%. Moreover, the results for the growth in test [13], in test [14] and in test [15] were 84.4%, 98.4% and 82.1%, respectively.

As to `COc1cc(NC(=O)c2cc3ccccc3cc2O)c(OC)cc1Cl`, the growth in [1] was -48.7% (active); in [2], 7.08% (active); in [3] it was 2.16% (active); in test [4], 38.4%; in test [5], -14.9% (active); in [6], -31% (active). The growth in test [7] was 10.7%; in [8], 51.7%; in test [9] it was -20.6% (active); in [10], -24.3% (active); in test [11], 3.67% (active); in test [12], 17.5%. Also, the growth is 2.91% (active) in test [16], -21.3% (active) in test [13], -40.4% (active) in [14] and 5.63% (active) in [15].

`CCN1C(=O)c2ccc3c4c(ccc(c24)C1=O)C(=O)N(CCCNCc1ccccc1OC)C3=O`: the growth was -23% (active) in [1]; -22.9% (active) in [2]; -90.6% (active) in test [3]; -60.3% (active) in [4]; 11.1% in test [5]; -63% (active) in test [6]. The growth in test [7] was -20.1% (active); in test [8] it was -31.2% (active); in test [9], 4.44% (active); in [10], -75.9% (active); in test [11], -80.3% (active); in test [12], -57.4% (active). Moreover, the growth in test [16] was -25.5% (active); in test [13], -79% (active); in test [14] it was -82.6% (active); in test [15], -35.1% (active).

As for `S=C(c1ccccc1)N1CCN(c2cccc(Cl)c2)CC1`, the growth in [1] was 86.9%; in test [2], 102%; in test [3], 97.2%; in [4], 120%; in test [5] it was 103%; in [6] it was 107%. Also, the growth is 103% in [9]; 96.9% in [17]; 105% in [10]; 81.5% in test [11]; 98.5% in [12]; 109% in [16]. For the same compound, the growth in [13] is 106%; in test [14], 105%; in [15], 92.5%.

Take `Cn1cc(-c2csc(-c3cn(C)c4ncccc34)n2)c2cc(Br)cnc21`: the growth is 79.3% in test [1]; 94.3% in test [2]; 88.1% in test [3]; 92.1% in [4]; 105% in test [5]; 110% in test [6]. The growth in test [7] was 119%; in [9] it was 79.2%; in test [17], 77%; in [10] it was 95.2%; in test [11] it was 55.2%; in test [12], 89.4%. Besides, the growth in test [16] was 70.2%; in [13], 90.6%; in test [14], 98%; in test [15], 83.1%.

In the case of `Cn1cc(-c2nc(-c3c[nH]c4ncccc34)cs2)c2cccnc21`, the growth is 67.1% in test [1]; 82.9% in test [2]; 83.6% in test [3]; 70.4% in test [4]; 62% in test [5]; 61.5% in test [6]. For the same compound, the growth in test [7] was 82.6%; in test [9], 44.7%; in test [17] it was 51.4%; in test [10], 64.7%; in test [11], 5.79% (active); in test [12] it was 60.4%. Moreover, the growth in [16] was 59%; in [13], 41.7%; in [14], 76.1%; in test [15], 52.1%.

`CC12CCCCC1C(C(N)=O)C(=O)O2` (stereo unspecified): the growth in test [1] is 106%; in [2] it was 102%; in test [3] it was 112%; in test [4], 101%; in [5], 107%; in test [6] it was 119%. Besides, the growth in [8] was 110%; in test [9] it was 102%; in test [17], 114%; in [10], 113%; in test [11], 120%; in [12], 104%. Besides, the growth was 99.3% in test [16] and 112% in [13].

As for `COc1ccc2nc(-c3ccc(-n4cncc4-c4ccc(OC)c(N)c4)cc3)sc2c1`, the growth in test [1] was 88.2%; in [2], 96.8%; in test [3], 108%; in [4], 87%; in test [5] it was 117%; in test [6], 113%. In addition, the growth in [8] is 101%; in test [9], 115%; in test [17], 102%; in [10], 102%; in [11], 105%; in test [12] it was 97.4%. The growth was 82.1% in test [16], 98.4% in test [13], 111% in test [14] and 105% in test [15].

Consider `COc1ccc(-n2nc3c(c2-c2ccc(OC)c(OC)c2)-c2oncc2CC3)cc1`, for which the growth in test [1] is 56.7%; in test [2], 84.7%; in test [3], 99.5%; in test [4] it was 86.1%; in [5] it was 106%; in [6], 99.1%. For the same compound, the growth in test [7] is 76.4%; in test [9], 80.6%; in test [17] it was 71%; in test [10], 77.5%; in [11], 78.6%; in test [12] it was 99%. Moreover, the growth in [16] was 80.8%; in test [13], 87.9%; in test [15] it was 77.7%.

On to `Oc1[nH]c2ccccc2c1/C=c1/ccc2c(c1)N=C(c1cc(F)cc(F)c1)N=2`, for which the growth is 27.5% in [1]; 76.9% in [2]; 85% in [3]; 57.8% in test [4]; 85% in test [5]; 63.3% in test [6]. Also, the growth in test [7] is 55.9%; in [8], 69.4%; in test [9], 61.4%; in [10] it was 40.4%; in [11], 25.2%; in test [12], 36.4%. Moreover, the growth in test [16] is 25.1%; in test [14] it was 81.1%; in [15], 34%.
